From PubChem BioAssay (NCI)
About 83,000 compounds went through this panel and 20% of them were active in at least one assay; those are over-represented in the sample as a whole.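 Results are percent growth after 48 hours of single-concentration exposure. 100 means growth as in untreated cells, lower positive values show inhibition; negative values down to -100 show cell death.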 A number with no mark means an inactive call. The source made the active and inactive calls. Rule for the calls: active = growth percent below 10; inactive = the rest.

Experiments:
Assay in all cases: NCI-60 one-dose screen, 48 h (100 = growth as untreated, 0 = no growth, -100 = all killed)
Details in all cases: 10 µM unless noted
HCT-15 colon = test system: HCT-15 colon
SNB-75 CNS = test system: SNB-75 CNS
SNB-19 CNS = test system: SNB-19 CNS
U251 CNS = test system: U251 CNS
PC-3 prostate = test system: PC-3 prostate
SK-MEL-5 melanoma = test system: SK-MEL-5 melanoma
UACC-62 melanoma = test system: UACC-62 melanoma
LOX IMVI melanoma = test system: LOX IMVI melanoma
SK-MEL-28 melanoma = test system: SK-MEL-28 melanoma
SK-MEL-2 melanoma = test system: SK-MEL-2 melanoma
EKVX NSCLC = test system: EKVX NSCLC
SN12C renal = test system: SN12C renal
UO-31 renal = test system: UO-31 renal
TK-10 renal = test system: TK-10 renal
ACHN renal = test system: ACHN renal
CAKI-1 renal = test system: CAKI-1 renal
A498 renal = test system: A498 renal
CCRF-CEM leukemia = test system: CCRF-CEM leukemia
MOLT-4 leukemia = test system: MOLT-4 leukemia

| SMILES | growth (HCT-15 colon) | growth (SNB-75 CNS) | growth (SNB-19 CNS) | growth (U251 CNS) | growth (PC-3 prostate) | growth (SK-MEL-5 melanoma) | growth (UACC-62 melanoma) | growth (LOX IMVI melanoma) | growth (SK-MEL-28 melanoma) | growth (SK-MEL-2 melanoma) | growth (EKVX NSCLC) | growth (SN12C renal) | growth (UO-31 renal) | growth (TK-10 renal) | growth (ACHN renal) | growth (CAKI-1 renal) | growth (A498 renal) | growth (CCRF-CEM leukemia) | growth (MOLT-4 leukemia) |
| --- | --- | --- | --- | --- | --- | --- | --- | --- | --- | --- | --- | --- | --- | --- | --- | --- | --- | --- | --- |
| O=C(OCc1ccc2c(Cl)cc(Cl)c(O)c2n1)N1CCN(C(=O)c2cc3ccccc3[nH]2)CC1 | 22.2% | 36.3% | 24.5% | 13.6% | 24.9% | 25.1% | -2.56% (active) | 24.6% | 39.2% | 27.2% | 23.5% | 28.1% | 4.4% (active) | 42.6% | 11.6% | 17.1% | 14.2% | 21% | 20.5% |
| N=C(N)c1ccc(-c2ccc(-c3ccccc3)o2)o1 | 13% | 32.8% | 38.3% | – | 30.4% | 30.5% | 61.9% | 14.3% | 69.1% | 45.1% | 51.9% | 39% | 41.9% | 60.5% | 38.5% | 37.4% | 48.7% | 15.4% | 15.6% |
| O=C(O)CCCCCCCCCCN1C(=O)/C(=C2/C(=O)N(CC(=O)O)c3ccc(Br)cc32)SC1=S | 44.2% | 92.5% | 99.9% | 72% | 74.8% | 81.2% | 80.3% | 78.2% | 104% | 100% | – | 86.3% | 72.8% | 128% | – | 83.8% | 95.2% | 71.4% | 34.2% |
| CN(C)/C(N)=N/N=C(\c1ccccc1)c1ccccn1 | 90.5% | 101% | 106% | 96.7% | 81.5% | 95.5% | 105% | 93% | 113% | 106% | 112% | 99.4% | 83.6% | 94.6% | 95.7% | 97.1% | 105% | 81.4% | 91.5% |
